Screening data deposited in PubChem BioAssay by National Center for Advancing Translational Sciences (NCATS).
Sampled rows, rich in hits. Any-hit rate of the full collection: about 21%.
HCV inhibitor = inhibitors of hepatitis C virus infection | Huh7.5.1 HCVcc-Cre infection, luciferase reporter, 44 h | Potency, µM (top dose mostly 41.8 µM), actives largely listed as inhibitors | 3.4% of 340,000 active
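1,000 cells/well; 4 h culture; + compound; + HCVcc-Cre (~0.5 moi); 44 h; luciferase substrate, RT 15 min; read 15 sec.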
Pf growth 96h = inhibits malaria parasite growth, 96 h; P. falciparum luciferase reporter growth, 96 h; Potency, µM (series often up to 28.7 µM), hits mostly inhibitors; 6.9% of 320,000 active
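Luminescence readout: decreased luciferase signal marks inhibited growth of reporter-expressing P. falciparum in infected red cells (2% hematocrit, 0.05% parasitemia final), exposed to compound two generations (96 h, 37 C, 5% CO2).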
AMA1-RON2 inh = AMA1-RON2 (P. falciparum) interaction inhibition | AlphaScreen AMA1-biotinylated RON2 peptide binding | Potency, µM (highest dose often 58.2 µM), hits mostly inhibitors | 0.2% of 360,000 active | AID 720542; note: nearly all actives have a fitted effect of over 45% in size
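AMA1 (3D7) with his tag at 25 nM final met compounds first, then biotinylated RON2 peptide at 25 nM; detection used donor plus acceptor beads, 10 µg/mL apiece, read by AlphaScreen after 30 min at room temperature.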
Pf growth 48h = P. falciparum growth inhibition at 48 hours (one generation); P. falciparum luciferase growth in erythrocytes, 48 h; Potency, µM (highest dose often 28.7 µM), hits mostly inhibitors; 5.9% of 310,000 active; AID 504832
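Firefly luciferase activity from engineered P. falciparum reports growth; inhibitors lower the luminescent signal. Cultures contained 2% hematocrit erythrocytes at 0.1% final parasitemia.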
Shiga toxin inh = inhibitors of Shiga toxin in Vero cells; Vero cells, Shiga toxin protein synthesis inhibition reporter; 9.2% of 290,000 active; inhibition, % at 38.7 µM; in the data active = inhibition mostly above about 28%, no sharp cut-off; inactive = mostly below about 43%
CHX counter = affects cycloheximide protein synthesis inhibition readout, counter-screen; cell reporter, cycloheximide protein synthesis inhibition counterscreen; max response, %; 12% of 300,000 active; in the data active = max response mostly above about 13%, no sharp cut-off; inactive = mostly below about 14%; note: read at 38.3 µM for the half of the compounds with a filed dose
Hits are given with their value; [ ] = remark or other dose. Unless noted, calls come from the whole dose curve; as a rule, active = well fitted curve in the direction sought with a large enough effect; inconclusive = small, poorly fitted or top-dose-only effect, or another doubt; inactive = no such curve, though single readings can be large; an effect the other way counts as inactive or inconclusive.

`Oc1ccccc1Nc1ncnc2c1oc1ccccc12` gave HCV inhibitor inactive, Pf growth 96h inconclusive, AMA1-RON2 inh inactive, Pf growth 48h inconclusive, Shiga toxin inh inactive and CHX counter 39.
Cc1cccc(NC(=O)C(=O)NCC2CCCN2S(=O)(=O)c2cccs2)c1 (centres undefined) was read as AMA1-RON2 inh inactive.
`Cc1onc(-c2c(F)cccc2Cl)c1-c1nnc(-c2ccc(C(F)(F)F)cc2)o1` gave HCV inhibitor inactive, Pf growth 96h 8.3µM, AMA1-RON2 inh inactive, Pf growth 48h 8.3µM, Shiga toxin inh inactive and CHX counter inactive.
Screening CC(C)(C)OC(=O)NCCCC[C@H](NC(=O)c1[nH]cnc1C(=O)Nc1ccc(CNC(=O)OC(C)(C)C)cc1)C(=O)OC(C)(C)C returned HCV inhibitor inactive[8.37 µM], Pf growth 96h 3.3µM, AMA1-RON2 inh inactive, Pf growth 48h 3.3µM, Shiga toxin inh inactive and CHX counter inactive.
For N#Cc1ccc(C(=O)OCC(=O)N2CCCC2)cc1 the results were HCV inhibitor inactive, Pf growth 96h inactive, AMA1-RON2 inh inactive, Pf growth 48h inactive, Shiga toxin inh inactive and CHX counter inactive.
For COc1ccc(C(=O)c2ccc3oc(-c4ccc(OC)cc4)c(C#CCCO)c3c2)cc1 the results were HCV inhibitor inconclusive and AMA1-RON2 inh inactive.
`Cc1ccc(C(=O)COc2cc(C)nc3nncn23)cc1` gave HCV inhibitor inactive, Pf growth 96h inactive, AMA1-RON2 inh inactive, Pf growth 48h inactive, Shiga toxin inh inactive and CHX counter inactive.
`CC(=O)Oc1ccc(C(=O)Nc2cc(NC(=O)c3ccc(OC(C)=O)cc3)cc(C(=O)NC(C)(C)C)c2)cc1` gave HCV inhibitor inactive, Pf growth 96h 2.6µM, AMA1-RON2 inh inactive, Pf growth 48h inconclusive, Shiga toxin inh inactive and CHX counter inactive.
For Clc1ccccc1COc1ccccc1-c1nnco1 the results were HCV inhibitor inconclusive, Pf growth 96h inactive, AMA1-RON2 inh inactive, Pf growth 48h inactive, Shiga toxin inh inactive and CHX counter inactive.
`COc1ccc(C(=O)N/C(=C/c2cccs2)C(=O)N2CCN(C)CC2)cc1` gave AMA1-RON2 inh inactive.
Screening CC(C)(C#N)NC(=O)C1CCCN1S(=O)(=O)c1ccc2ccccc2c1 (centres undefined) returned HCV inhibitor inconclusive, Pf growth 96h inactive, AMA1-RON2 inh inactive, Pf growth 48h inactive, Shiga toxin inh inactive and CHX counter inactive.
Cc1ccc2[nH]c3c(N4CCN(Cc5ccccc5)CC4)ncnc3c2c1 was read as HCV inhibitor inconclusive, AMA1-RON2 inh inactive, Pf growth 48h 1.7µM, Shiga toxin inh inactive and CHX counter inactive.
Screening O=C(COC(=O)/C=C/c1ccccc1Cl)Nc1cccnc1Cl returned HCV inhibitor inactive and AMA1-RON2 inh inactive.
CC(C)(C)n1cnc2cc(NC(=O)c3ccco3)ccc21 was read as HCV inhibitor inactive, Pf growth 96h inactive, AMA1-RON2 inh inactive, Pf growth 48h inactive, Shiga toxin inh 61.7 and CHX counter 25.3.
COc1cccc2c(=O)c3c(oc12)CCCC3 was read as AMA1-RON2 inh inactive.
Cc1ccnc(NC(=O)Nc2cccc(F)c2)n1 was read as HCV inhibitor inactive, Pf growth 96h inactive, AMA1-RON2 inh inactive, Pf growth 48h inactive, Shiga toxin inh 79 and CHX counter 28.
For COc1cc(/C=N/NC(=O)CN2CCOCC2)ccc1OCc1ccccc1 the results were HCV inhibitor inactive, Pf growth 96h inconclusive, AMA1-RON2 inh inactive, Pf growth 48h inactive, Shiga toxin inh inactive and CHX counter inactive.
Screening Cc1ccc(Nc2nc(C(=O)NCCCN3CCOCC3)cs2)cc1 returned HCV inhibitor inconclusive, Pf growth 96h inactive, AMA1-RON2 inh inactive, Pf growth 48h inactive, Shiga toxin inh inactive and CHX counter inactive.
For CCOC(=O)Cc1csc(NC(=O)Nc2ccc(F)cc2)n1 the results were HCV inhibitor inconclusive, Pf growth 96h inactive, AMA1-RON2 inh inactive, Pf growth 48h inactive, Shiga toxin inh inactive and CHX counter 11.7.
`COCCn1c(C)cc(C2=NNC(=NC(C)(C)C)SC2)c1C` gave HCV inhibitor inactive, Pf growth 96h inconclusive, AMA1-RON2 inh inactive, Pf growth 48h 11.7µM, Shiga toxin inh inactive and CHX counter inactive.
Cc1ccc(NC(=O)C2COc3ccccc3O2)cc1 (centres undefined) was read as HCV inhibitor inactive, Pf growth 96h inconclusive, AMA1-RON2 inh inactive, Pf growth 48h inactive, Shiga toxin inh 105 and CHX counter 35.
CCOC(=O)[C@]12CCC=C1N(CCC1=CCCCC1)C(=O)[C@H](CC(=O)N1CCCCC1)C2 was read as AMA1-RON2 inh inactive.
CN(CCc1ccccn1)C(=O)CCC1CCCN(C(=O)c2n[nH]c3c2CCCC3)C1 (centres undefined) was read as HCV inhibitor inactive, Pf growth 96h inconclusive, AMA1-RON2 inh inactive, Pf growth 48h inconclusive, Shiga toxin inh inactive and CHX counter inactive.
C=CCn1c(SCC(=O)c2cccs2)nnc1-c1cccc(OC)c1 was read as HCV inhibitor inactive, Pf growth 96h inactive, AMA1-RON2 inh inactive, Pf growth 48h inactive, Shiga toxin inh 37 and CHX counter 18.
CC(C)CC(=O)NC(=S)NCCc1ccccc1 was read as HCV inhibitor inactive, Pf growth 96h inconclusive, AMA1-RON2 inh inactive, Pf growth 48h inconclusive, Shiga toxin inh 57 and CHX counter 26.
Screening COc1cc(/C=N/n2nnnc2N)ccc1O returned HCV inhibitor inactive, Pf growth 96h 13µM, AMA1-RON2 inh inactive, Shiga toxin inh inactive and CHX counter inactive.
COc1cc(NC(=O)CN2C(=O)c3ccccc3Sc3ccc(C(=O)N4CCOCC4)cc32)cc(OC)c1OC was read as HCV inhibitor inactive, Pf growth 96h inconclusive, AMA1-RON2 inh inactive, Pf growth 48h 6.6µM, Shiga toxin inh inactive and CHX counter inactive.
CCN(CC)CCNc1oc(-c2ccccc2)nc1S(=O)(=O)c1ccccc1 was read as HCV inhibitor inactive and AMA1-RON2 inh inactive.
COCCN(CCOC)Cc1cc(=O)oc2cc(C)ccc12 was read as AMA1-RON2 inh inactive.
Screening CCOc1ccccc1C(=O)N1CCN=C1SC returned HCV inhibitor inactive, Pf growth 96h 15µM, AMA1-RON2 inh inactive, Shiga toxin inh inactive and CHX counter inactive.
`COc1ccc(C(=O)C2CCCN(C(=O)c3ccnn3C)C2)cc1OC` (centres undefined) gave HCV inhibitor inactive, Pf growth 96h inconclusive, AMA1-RON2 inh inactive, Pf growth 48h inactive, Shiga toxin inh inactive and CHX counter inactive.
`C=CCNC(=O)N1CCC(n2nccc2NC(=O)CCCc2ccccc2)CC1` gave HCV inhibitor inactive, Pf growth 96h inconclusive, AMA1-RON2 inh inactive, Pf growth 48h inactive, Shiga toxin inh inactive and CHX counter inactive.
